# Data as given in PubChem BioAssay (NCATS).
# “And” between values parts separate entries of the source, which are not always exact repeats. Equal entries are not always repeated. Records with an inconclusive call do not appear. The source made the active and inactive calls. Calls follow the shape of the full dose curve.
# Target: Bile acid receptor (Homo sapiens) (UniProt Q96RI1)
# Assay: qHTS assay for small molecule agonists of farnesoid X receptor signaling (AID 588527);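 also: 0% = vehicle basal and 100% = reference agonist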
# Details: HEK293T FXR-UAS-bla, beta-lactamase ratio, 16 h; activation: hits give high values
# Outline: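 Agonist-mode beta-lactamase reporter in GeneBLAzer FXR-UAS-bla HEK293T cells, titration up to 92 uM, 16 h exposure at 37 C, CCF4 fluorescence. Response scaled to DMSO (0%) and 100 uM chenodeoxycholic acid (100%), then Hill-fitted for EC50 and efficacy.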
# Chain of Bile acid receptor (Homo sapiens) (Q96RI1 whole entry, looked up): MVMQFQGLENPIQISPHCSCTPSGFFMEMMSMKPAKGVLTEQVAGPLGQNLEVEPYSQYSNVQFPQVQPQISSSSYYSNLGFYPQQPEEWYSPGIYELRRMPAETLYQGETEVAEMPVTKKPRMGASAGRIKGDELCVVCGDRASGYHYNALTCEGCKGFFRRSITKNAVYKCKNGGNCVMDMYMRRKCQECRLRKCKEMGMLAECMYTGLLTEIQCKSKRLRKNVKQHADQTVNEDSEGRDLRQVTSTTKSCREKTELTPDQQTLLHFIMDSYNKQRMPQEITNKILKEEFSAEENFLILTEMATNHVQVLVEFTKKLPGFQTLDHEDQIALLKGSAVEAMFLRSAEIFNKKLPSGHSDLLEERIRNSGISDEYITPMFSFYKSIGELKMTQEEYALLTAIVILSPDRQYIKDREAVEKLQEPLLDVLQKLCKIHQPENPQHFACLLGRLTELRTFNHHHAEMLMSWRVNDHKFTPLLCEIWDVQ
row,SMILES,activation
1,O=C(O)c1ccc(O)cc1O,1.07% (inactive) and -1.82% (inactive)
2,CCO[Si](CCCN)(OCC)OCC,-1.61% (inactive) and 1.5% (inactive)
3,CCCCCCCCCc1ccccc1,2.7% (inactive)
4,CN(CCO)CC(O)Cn1cnc2c1c(=O)n(C)c(=O)n2C (stereo not given) (tested in a mixture with another compound),1.67% (inactive)
5,C=CC(=O)CC,3.81% (inactive)
6,CCC(C)(C)OC,0.74% (inactive)
7,C=C(C)C(=O)OCCCCCCCCCCCCCCCC,-3.87% (inactive)
8,CC(/C=C/C=C(C)/C=C/C(=O)O)=C\C=C\C=C(C)\C=C\C=C(C)\C=C\C(=O)O,3.47% (inactive)
9,Nc1cnn([C@@H]2O[C@H](CO)[C@@H](O)[C@H]2O)c(=O)n1,-2.94% (inactive)
10,CC(COc1ccc(C(C)(C)C)cc1)OS(=O)OCCCl (stereo not given),3.02% (inactive)
11,Cc1ccc(C)o1,1.14% (inactive)
12,Nc1ncnc2c1ncn2[C@H]1CC[C@@H](CO)O1,0.029% (inactive) and -3.36% (inactive)
13,Cc1ccc(C(=O)O)cc1,-1.14% (inactive)
14,CCCCCCc1ccc(N)cc1,-3.51% (inactive)
15,O=C(Cl)c1cccc([N+](=O)[O-])c1,-3.83% (inactive)
16,Cc1ccccc1C#N,-0.262% (inactive)
17,Cc1c(C(=O)O)c(O)cc2c1C(=O)c1c(O)c([C@H]3O[C@H](CO)[C@@H](O)[C@H](O)[C@H]3O)c(O)c(O)c1C2=O,-1.49% (inactive)
18,CCc1ccccc1O,-1.44% (inactive)
19,O=S(c1ccc(Cl)cc1)c1cc(Cl)c(Cl)cc1Cl (stereo not given),0.155% (inactive)
20,C[Si](Cl)(Cl)c1ccccc1,0.0023% (inactive)

row,SMILES,activation
1,CC(=O)c1c(C)c([N+](=O)[O-])c(C(C)(C)C)c([N+](=O)[O-])c1C,1.55% (inactive)
2,CCCCCCOCCOCCO,-1.2% (inactive)
3,CNc1ccc(O)cc1,3.85% (inactive)
4,CCCCCCCN,-2.09% (inactive)
5,O=S(=O)(O)c1ccc(N=Nc2c(O)ccc3cc(S(=O)(=O)O)ccc23)cc1,-1.3% (inactive)
6,C[Si]1(C)O[Si](C)(C)O[Si](C)(C)O1,-0.282% (inactive)
7,NN(c1ccccc1)c1ccccc1,-1.98% (inactive)
8,C=Cc1ccccc1C=C,-0.167% (inactive)
9,N#Cc1ccccc1,-3.25% (inactive)
10,COc1cc(-c2ccc(N=C=O)c(OC)c2)ccc1N=C=O,0.158% (inactive)
11,C=C(C)C(=O)OCCCCCC,-1.11% (inactive)
12,C=CC(=O)OCCOCCOCCOCCOC(=O)C=C,26.3% (inactive)
13,CCCCCCCCCCCC[N+](C)(C)[O-],8.79% (inactive)
14,COC(=O)CCCCC(=O)OC,-2.8% (inactive) and 3.47% (inactive) and -2.74% (inactive)
15,Nc1c(Cl)cc(Cl)cc1Cl,0.611% (inactive)
16,CCCCCCCCC1CO1 (stereo not given),0.755% (inactive)
17,C=C1C[C@]23C[C@@]1(O)CC[C@H]2[C@@]12C=C[C@H](O)[C@@](C)(C(=O)O1)[C@H]2[C@@H]3C(=O)O,0.442% (inactive)
18,C/C(Cl)=C/CCl,0.345% (inactive)
19,CCCCCCCC/C=C\CCCCCCCC(=O)O,-0.994% (inactive) and -1.49% (inactive)
20,O=C1C=CCCC1,-1.48% (inactive)

# Target: Peroxisome proliferator-activated receptor delta (Homo sapiens) (UniProt Q03181)
# Assay: qHTS assay for small molecule agonists of peroxisome proliferator-activated receptor delta signaling (AID 588534);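 also: 0% = DMSO basal wells and 100% = positive control agonist at 10 µM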
# Details: HEK293T PPARdelta-UAS-bla, beta-lactamase ratio, 18 h; series mostly up to 76.7 µM; activation: at the top concentration
# Outline: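 Cells carrying a PPAR-delta beta-lactamase reporter were treated with compounds for 18 h at 37 °C in agonist mode. CCF4 fluorescence was read after 2 h; EC50 and efficacy from Hill fits.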
# Chain of Peroxisome proliferator-activated receptor delta (Homo sapiens) (Q03181 whole entry, looked up): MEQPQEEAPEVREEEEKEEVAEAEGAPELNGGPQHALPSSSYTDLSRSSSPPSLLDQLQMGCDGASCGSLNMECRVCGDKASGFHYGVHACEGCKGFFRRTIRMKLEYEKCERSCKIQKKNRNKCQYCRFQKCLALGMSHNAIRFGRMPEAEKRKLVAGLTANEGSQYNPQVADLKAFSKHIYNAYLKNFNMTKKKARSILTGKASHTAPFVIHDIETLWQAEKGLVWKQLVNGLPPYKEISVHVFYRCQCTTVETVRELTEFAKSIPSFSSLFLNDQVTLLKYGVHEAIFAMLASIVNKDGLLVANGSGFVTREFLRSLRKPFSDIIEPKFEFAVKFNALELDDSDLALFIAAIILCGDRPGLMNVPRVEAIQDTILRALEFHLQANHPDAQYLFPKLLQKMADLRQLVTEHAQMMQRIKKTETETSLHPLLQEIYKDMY
SMILES,outcome,activation
O=C(O)c1ccc(O)cc1O,inactive,–
CCO[Si](CCCN)(OCC)OCC,inactive,–
CCCCCCCCCc1ccccc1,–,1.84% (inactive)
CN(CCO)CC(O)Cn1cnc2c1c(=O)n(C)c(=O)n2C (stereo not given) (tested in a mixture with another compound),–,3.05% (inactive)
C=CC(=O)CC,–,4.28% (inactive)
CCC(C)(C)OC,–,1.53% (inactive)
C=C(C)C(=O)OCCCCCCCCCCCCCCCC,–,4.79% (inactive)
CC(/C=C/C=C(C)/C=C/C(=O)O)=C\C=C\C=C(C)\C=C\C=C(C)\C=C\C(=O)O,–,-9.87% (inactive)
Nc1cnn([C@@H]2O[C@H](CO)[C@@H](O)[C@H]2O)c(=O)n1,–,-5.23% (inactive)
CC(COc1ccc(C(C)(C)C)cc1)OS(=O)OCCCl (stereo not given),–,-7.63% (inactive)
Cc1ccc(C)o1,–,6.27% (inactive)
Nc1ncnc2c1ncn2[C@H]1CC[C@@H](CO)O1,inactive,–
Cc1ccc(C(=O)O)cc1,–,7.54% (inactive)
CCCCCCc1ccc(N)cc1,–,-7.3% (inactive)
O=C(Cl)c1cccc([N+](=O)[O-])c1,–,0.585% (inactive)
Cc1ccccc1C#N,–,-1.07% (inactive)
Cc1c(C(=O)O)c(O)cc2c1C(=O)c1c(O)c([C@H]3O[C@H](CO)[C@@H](O)[C@H](O)[C@H]3O)c(O)c(O)c1C2=O,–,-3.82% (inactive)
CCc1ccccc1O,–,4.27% (inactive)
O=S(c1ccc(Cl)cc1)c1cc(Cl)c(Cl)cc1Cl (stereo not given),–,-0.715% (inactive)
C[Si](Cl)(Cl)c1ccccc1,–,-3.04% (inactive)

SMILES,outcome,activation
CC(=O)c1c(C)c([N+](=O)[O-])c(C(C)(C)C)c([N+](=O)[O-])c1C,–,8.92% (inactive)
CCCCCCOCCOCCO,–,5.83% (inactive)
CNc1ccc(O)cc1,–,0.16% (inactive)
CCCCCCCN,–,9.57% (inactive)
O=S(=O)(O)c1ccc(N=Nc2c(O)ccc3cc(S(=O)(=O)O)ccc23)cc1,–,0.948% (inactive)
C[Si]1(C)O[Si](C)(C)O[Si](C)(C)O1,–,-3.5% (inactive)
NN(c1ccccc1)c1ccccc1,–,-4.89% (inactive)
C=Cc1ccccc1C=C,–,5.96% (inactive)
N#Cc1ccccc1,–,0.881% (inactive)
COc1cc(-c2ccc(N=C=O)c(OC)c2)ccc1N=C=O,–,9.31% (inactive)
C=C(C)C(=O)OCCCCCC,–,-3.42% (inactive)
C=CC(=O)OCCOCCOCCOCCOC(=O)C=C,–,-0.244% (inactive)
CCCCCCCCCCCC[N+](C)(C)[O-],–,-0.867% (inactive)
COC(=O)CCCCC(=O)OC,inactive,–
Nc1c(Cl)cc(Cl)cc1Cl,–,5.47% (inactive)
CCCCCCCCC1CO1 (stereo not given),–,6.12% (inactive)
C=C1C[C@]23C[C@@]1(O)CC[C@H]2[C@@]12C=C[C@H](O)[C@@](C)(C(=O)O1)[C@H]2[C@@H]3C(=O)O,–,1.74% (inactive)
C/C(Cl)=C/CCl,–,-5.25% (inactive)
CCCCCCCC/C=C\CCCCCCCC(=O)O,inactive,–
O=C1C=CCCC1,–,-2.17% (inactive)
